Reference: PubChem BioAssay AID2690 (NMMLSC, 2010)
The whole screen tested about 330,000 compounds, of which about 590 (0.18%) were called active.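 The calls were made as follows: active = superoxide response under a set limit, about three screen SD below normal (cut at about 65% in these data); inactive = the rest.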 What follows is part of a selection rich in actives, with near analogues and random picks from the rest.

assay: reduction of superoxide in aged yeast, primary screen, HTS (AID 2690);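 also: yeast aged for seven days with compound at 30 °C before DHE staining; 100% = average MFI of all compound-treated wells on the plate with controls excluded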; details: S. cerevisiae aged cells, superoxide DHE fluorescence; at 10 µM; stronger effect = lower value

| SMILES | superoxide response (% of plate mean) |
| --- | --- |
| OC(c1nc2ccccc2[nH]1)C(O)C(O)C(O)c1nc2ccccc2[nH]1 (stereo unspecified) | 59.9% (active) |
| Cc1ccccc1N1CCN(S(=O)(=O)c2ccc3ccccc3c2)CC1 | 95.3% (inactive) |
| COc1ccc(CCNC(=O)Cc2ccc(C)cc2)cc1OC | 102% (inactive) |
| Cc1cc2oc(=O)cc(-c3ccccc3)c2c(C)c1-c1ccc(OC(F)(F)F)cc1 | 94.1% (inactive) |
| C=CCNC(=O)C12CC3CC(C1)CC(C(=O)NCC=C)(C3)C2 | 96% (inactive) |
| CC(C)=NN1C(=O)c2ccccc2NC1(C)C | 102% (inactive) |
| CCCC(C(=O)NCc1ccco1)N(C(=O)CNS(=O)(=O)c1ccccc1)C1CCCC1 (stereo unspecified) | 101% (inactive) |
| CC1(C)CC[C@@]2(C(=O)O)C(C1)C1=CCC3[C@@]4(C)CC[C@H](O)C(C)(C)C4CC[C@@]3(C)[C@]1(C)C[C@H]2O (stereo partly specified) | 88% (inactive) |
| CC(=O)NC1=NN(C(C)=O)C(C)(CCS(=O)(=O)c2ccc(Cl)c(Cl)c2)S1 (stereo unspecified) | 63.7% (active) |
| Cc1cc(C)cc(NC(=O)COC(=O)c2cc(C)oc2C)c1 | 95.1% (inactive) |
| CC(C)(C)C(=O)NC1CC2CCCC(C1)N2C(=O)Nc1ccccc1F (stereo unspecified) | 103% (inactive) |
| COc1cc(NS(=O)(=O)c2ccc(NC(=O)CN3C(=O)c4ccccc4C3=O)cc2)ncn1 | 87.5% (inactive) |
| O=C(O)C1CCN(S(=O)(=O)N2CCOCC2)CC1 | 126% (inactive) |
| COc1ccccc1C(=O)Nc1ccnn1C1CCN(Cc2cnn(C)c2)CC1 | 92% (inactive) |
| CN1CCN(c2cc3c(cc2F)c(=O)c(C(=O)O)cn3CCF)CC1 | 60.4% (active) |
| CNC(=O)c1cc2c(ccc3ccccc32)oc1=N | 90% (inactive) |
| COc1cccc(NC(=O)Cn2c3ccc(F)cc3c3nc4n(c(=O)c32)CCS4)c1 | 82.6% (inactive) |
| COc1ccc(OC)c(NC(=O)Cc2cccs2)c1 | 102% (inactive) |
| O=c1c2cc([N+](=O)[O-])ccc2nc2n1CCC2 | 108% (inactive) |
| CCN(CC)c1nc(-c2ccccc2)cc(C(F)(F)F)c1C#N | 87% (inactive) |
| NS(=O)(=O)c1ccc(CCNC(=O)CN2C(=O)c3ccccc3S2(=O)=O)cc1 | 111% (inactive) |
| Cc1c(C(=O)OCC(=O)N(CCC#N)c2ccccc2)oc2c1ccc1ccccc12 | 86.3% (inactive) |
| Cc1ccc(-n2cnc3ncnc(-c4ccccc4)c32)cc1 | 108% (inactive) |
| CN(C)C(=O)c1coc2nc3ccccc3nc12 | 90.3% (inactive) |

| SMILES | superoxide response (% of plate mean) |
| --- | --- |
| CCCCNC(=O)C1CCCN(S(=O)(=O)c2ccc(S(=O)(=O)NCC(C)C)cc2)C1 (stereo unspecified) | 102% (inactive) |
| CCOc1ccc(N2CC(C(=O)N/N=C/c3sccc3C)CC2=O)cc1 (stereo unspecified) | 100% (inactive) |
| O=C(Oc1c(-c2ccco2)oc2ccccc2c1=O)c1cccnc1 | 104% (inactive) |
| CCOC(=O)NNC(=O)c1ccc(Cl)cc1 | 96.8% (inactive) |
| C/C(CC(=O)NC(C)(C)C)=N\NC(=O)c1ccco1 | 92.3% (inactive) |
| CC(C)(C)NC(=O)c1cccc(NC(=O)Cc2ccc(Br)cc2)c1 | 91.5% (inactive) |
| Cc1ccc(C23CC4CC(CC(C(=O)NCC(=O)O)(C4)C2)C3)cc1 | 62.1% (active) |
| CC(=O)c1ccc(N2CCN(C(=O)c3ccc4nc[nH]c4c3)CC2)cc1 | 112% (inactive) |
| CN(C)c1ccc(/C=N\S(=O)(=O)c2ccccc2)cc1 | 64.7% (active) |
| O=C(Nc1ccccc1C(=O)N1CCCCCC1)c1ccccc1Cl | 106% (inactive) |
| O=C1/C(=C/c2ccc(F)cc2)SC(=S)N1NS(=O)(=O)c1ccccc1 | 107% (inactive) |
| Nc1nnn(CC(=O)N/N=C/c2ccccc2)n1 | 65% (active) |
| CC(=O)NC1=NN(C(C)=O)C(C)(c2ccc(Cl)s2)S1 (stereo unspecified) | 102% (inactive) |
| O=C(Nc1ccc(Br)cn1)c1ccc([N+](=O)[O-])cc1Cl | 64.7% (active) |
| O=C(OC1CCCCC1=O)c1cccc(S(=O)(=O)NCc2ccccc2)c1 (stereo unspecified) | 91.2% (inactive) |
| CC1CC(C)CN(C(=O)CSc2ccsc2[N+](=O)[O-])C1 (stereo unspecified) | 155% (inactive) |
| Cc1ccc(-c2nc(CS(=O)CC(=O)NC3CCCC3)c(C)o2)cc1 (stereo unspecified) | 108% (inactive) |
| O=C(COC(=O)CCCNC(=O)c1ccc(Cl)cc1)Nc1cc(Cl)ccc1Cl | 98.1% (inactive) |
| COc1ccc(NC(=O)c2cc([N+](=O)[O-])ccc2NC(=O)CNC2CCCCC2C)c(OC)c1 (stereo unspecified) | 111% (inactive) |
| CCN(CC)N=Nc1cccc(NC(C)=O)c1 | 96.8% (inactive) |
| C=C(C)CNC(=O)c1ccc(OC2CCN(C(=O)COC)CC2)cc1 | 103% (inactive) |
| COC1=CCC2([N+](=O)[O-])CN(CC(=O)O)CC1([N+](=O)[O-])C2 (stereo unspecified) | 98.8% (inactive) |
| Cc1ccc(NC(=O)Cn2nc(C)c3ccccc3c2=O)c(C)c1 | 54.4% (active) |
| O=C(Nc1ccccc1N1CCCC1)c1ccc2ccccc2c1 | 59% (active) |

| SMILES | superoxide response (% of plate mean) |
| --- | --- |
| COc1ccc(NS(=O)(=O)c2ccc(O)c(C(=O)OCC(=O)NC3CCCCC3)c2)cc1 | 93.5% (inactive) |
| Cc1ccc(S(=O)(=O)NCCC(=O)NC2CCN(Cc3ccccc3)CC2)cc1 | 93% (inactive) |
| O=C(NNC(=O)C1C2CCC(C2)C1C(=O)O)c1ccc(Cl)cc1 (stereo unspecified) | 97.2% (inactive) |
| C/C(=N\NS(=O)(=O)c1cccc([N+](=O)[O-])c1)c1cc2ccccc2o1 | 107% (inactive) |
| COc1ccc2c(c1)OC(O)(C(F)(F)C(F)F)CC2=O (stereo unspecified) | 82.7% (inactive) |
| CC(=O)NC1=NN(C(C)=O)C(C)(c2ccc(C)cc2)S1 (stereo unspecified) | 108% (inactive) |
| Cc1ccccc1N1CCN(C2CCCN(C(=O)c3cn4c(C)cccc4n3)C2)CC1 (stereo unspecified) | 98.9% (inactive) |
| O=C(CCc1ccccc1)Nc1ccc(NC(=O)C2CCCCC2)nc1 | 91.3% (inactive) |
| COc1ccccc1C(=O)N1CCNC(=O)C1CC(=O)Nc1ccc(Cl)cc1 (stereo unspecified) | 103% (inactive) |
| Cc1cc(NS(=O)(=O)c2ccc(NC(=O)c3cccc(OC(F)F)c3)cc2)nc(C)n1 | 103% (inactive) |
| Cc1ccc2cccc(S(=O)(=O)N3CCN(c4ccccc4F)CC3)c2n1 | 61.4% (active) |
| Cc1csc2ncc(C(=O)N(Cc3ccccc3)c3ccccn3)c(=O)n12 | 92.8% (inactive) |
| C=CCNC(=S)/N=c1/ccccn1Cc1ccccc1 | 102% (inactive) |
| Cn1c(Nc2ccccc2)cc(=O)n(C)c1=O | 33.4% (active) |
| O=C(NCC1CCN(Cc2ccccc2Cl)CC1)Nc1cccc(Cl)c1 | 103% (inactive) |
| O=C(Nc1ccccc1N1CCCC1)c1ccc(F)c(S(=O)(=O)N2CCOCC2)c1 | 85.3% (inactive) |
| COc1ccc(OCCCC(=O)OC(C)C(=O)Nc2ccccc2[N+](=O)[O-])cc1 (stereo unspecified) | 95.2% (inactive) |
| COC(=O)c1ccc(NC(=O)CSc2nncc3ccc(OC)c(OC)c23)cc1 | 119% (inactive) |
| Cc1ccc(-c2noc(CNC(=O)c3ccoc3C)n2)cc1 | 85% (inactive) |
| CCOC(=O)CNc1nc(Cl)nc(Nc2ccccc2)n1 | 114% (inactive) |
| Cc1ccccc1NC(=O)NCC1CCN(Cc2cccc(Cl)c2)CC1 | 36.3% (active) |
| CN(C)C1=NC[C@H](Cc2ccccc2)N1CCc1ccc(F)cc1 | 98.7% (inactive) |
| COc1ccc(CNC(=O)C2CC(c3ccc(C(F)(F)F)cc3)=NO2)cc1 (stereo unspecified) | 103% (inactive) |
| CCOC(=O)c1c(C)nn(-c2ncccc2NC(=O)CCC(=O)O)c1C | 122% (inactive) |

| SMILES | superoxide response (% of plate mean) |
| --- | --- |
| Cc1ccc(N2CCN(S(=O)(=O)c3ccc(F)cc3)CC2)c(C)c1 | 106% (inactive) |
| COC(=O)CNC(=O)c1ccc(OC2CCN(C(=O)C3CC3)CC2)cc1 | 64% (active) |
| COc1cc(C(=S)N2CCOCC2)cc(OC)c1OC(=O)c1cc([N+](=O)[O-])c(C)c([N+](=O)[O-])c1 | 113% (inactive) |
| COc1ccc(-c2c(-c3cc(OC)cc(OC)c3)n(C)c3ccc(-c4ccn[nH]4)cc23)cc1 | 87% (inactive) |
| Cc1cccc(CN2CCC(CNC(=O)Nc3ccc(F)c(Cl)c3)CC2)c1 | 92.6% (inactive) |
| CCc1ccccc1NC(=O)NCCN1CCCCC1 | 92.8% (inactive) |
| COc1ccc(-n2nnnc2-c2nc3ccccc3s2)cc1 | 88.6% (inactive) |
| O=[N+]([O-])c1ccc2c(c1)Nc1nc3ccccc3nc1N2 | 61.2% (active) |
| Cc1ccsc1C(=O)OCC(=O)NCCc1ccccc1 | 92.1% (inactive) |
| O=C(NNC(=O)c1cc(S(=O)(=O)N2CCCCC2)ccc1Cl)c1ccccc1O | 95.4% (inactive) |
| CNC(=O)c1cccc2nc3ccccc3nc12 | 47% (active) |
| O=C1CCCCC1C(=O)c1ccccc1 (stereo unspecified) | 88.5% (inactive) |
| Cc1cc2oc(C(=O)Nc3c(C)n(C)n(-c4ccccc4)c3=O)c(C)c2cc1Cl | 43% (active) |
| C[n+]1cc(-c2ccccc2)oc1-c1ccccc1 | 96.2% (inactive) |
| O=c1o[nH]c(-c2ccccc2)c1N=Nc1c(F)cccc1Cl | 105% (inactive) |
| CCC(=O)N(C)C(c1ccccc1Cl)c1nnnn1-c1c(C)cccc1C (stereo unspecified) | 107% (inactive) |
| CC(=O)c1ccc(N2CCN(S(=O)(=O)c3ccc4c(c3)CC(=O)N4C)CC2)cc1 | 97.6% (inactive) |
| CN1CCN(CC(=O)C23CC4CC(CC(C4)C2)C3)CC1 | 101% (inactive) |
| O=C(Cn1nnc(-c2ccccc2)n1)N/N=C/c1ccc(-c2ccc(Cl)cc2)o1 | 92.1% (inactive) |
| CCOC(=O)C1=CN(Cc2ccc(Br)cc2)S(=O)(=O)N(C)C1C (stereo unspecified) | 105% (inactive) |
| Cc1cc(C(F)F)n2nc(C(=O)Nc3ccc(S(=O)(=O)NC45CC6CC(CC(C6)C4)C5)cc3)nc2n1 | 62.8% (active) |
| CCOc1c(N2CCCCC2)c(=O)c1=O | 105% (inactive) |
| O=C(NC(=S)Nc1ccccc1N1CCCCC1)c1ccc(F)cc1 | 98.2% (inactive) |
| Cc1c(NC(=O)c2coc(=O)c(Br)c2)c(=O)n(-c2ccccc2)n1C | 96.5% (inactive) |
